# PubChem BioAssay AID1159506 (National Center for Advancing Translational Sciences (NCATS), 2015)
# Whole data set: some 59,000 sequences, median the read-out near -0.00055, cut for the lowest 2% near -2. The entries come from a sample that favours the lowest values as a whole.
# Experiment: Identification of proteins required for the processing of the EWS-FLI1 nascent transcript;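 further: robust z of luciferase light less the median z of siRNAs with the same seed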
# Settings: TC32 Ewing sarcoma NR0B1-luc vs CMV-luc (EWS-FLI1 target promoter against control promoter), 48 h; screened at 20 nM (by protocol)
# Summary of the method: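 Three siRNAs per gene, each in a separate well at 20 nM, were transfected into TC32 cells bearing either reporter construct. Luminescence was measured two days on, and per-gene comparison relied on seed-corrected Z values.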
row,Sequence,seed-corrected z-score
1,UUUUGAACCAGGGUAGUUC against GNA15,0.0907
2,UGUGAAAGAGGCGAAAUGC against ELAC1,0.216
3,UCAUAAGUGACAAGGCUGC against DCTN2,-0.548
4,UCACGAACUGGACUUUACC against GRM7,-0.806
5,UUUGUAACAUCAAUCAGAG against EXOC4,0.287
6,UUUGGAACUGGUCAUGUGU against RPL29P30,-3.1
7,UUAUUGGUUGUGACUUUCC against TSLP,0.686
8,AAGCCUCACAGUACUGCGC against NSMCE3,-2.76
9,UCCGAUACCGACAAUAACC against ADAM7,0.224
10,UCAUCAUCUUCUUCGAGGC against DCLRE1A,-2.16
11,AUUGCAAAAGUAGAUUUAC against RPL26P30,0.181
12,UUUCAUAGAAUCUAUCCAG against C20orf196,0.184
13,UUUAUAUUCAAUGGGCUUC against FAM45A,-0.523
14,ACUAGGAUCACGACUUUCC against SLC30A9,-0.286
15,UAGGGAACUCGUAUCUAGC against RNF213,0.191
16,AUACUUGCGAUAAAGGUGC against CSGALNACT1,-1.05
17,UUCCAUGUAACCGUCGUUC against SHE,-0.285
18,UCGCGGAUCAGAAAGGUGC against SOCS3,-1.04
19,UCUUCAAUAAUGUGCAUCC against SEMA4G,0.069
20,UUCUUUAUGCACAACUCCC against MYO1C,-2.91
21,UGGUCUAAGGCUUUGAUGC against KLK2,-0.348
22,UUUCCAUAGGAGACGAUGC against CTSG,0.0794

row,Sequence,seed-corrected z-score
1,UCUUUAAGAAUUGCACAUC against NAAA,-0.571
2,AAAAGGACUAUGUACAGCC against SNRPB,-3.37
3,AAAGGGACGCUCAACCACC against HIST1H4K,-1.31
4,UGCUCCAUCACAAAGGCGG against FN3K,1.15
5,AGCUUGUACAGUGUUAUCC against PTPN4,-2.22
6,UAACUUAUCUAAACUACUC against SPAG9,-0.547
7,UUCUUUGCCCGCUUGAGCU against CCDC86,-0.859
8,UUCCUUGACAAGCAUAACC against CARNMT1,-0.155
9,ACAAUAAUUAAGACAUUGC against OR4K1,0.433
10,UCACGAACAUGUUGCAAGG against KRIT1,-0.0242
11,UAAUGACAUAUCGACAUUU against MIDN,-0.523
12,UAUUGUUCCGUCAUGCACU against PTGDS,0.165
13,UCUUGGAACAGGAUCUUCU against TAOK2,-0.173
14,UCUGGUUCUUUGUAAAGGC against S100A11P1,-2.25
15,AAUGUACUAUCUACUUGCC against ZNF507,-0.378
16,UUCUUGUUGGAUAAUGCUG against RFX8,0.126
17,AAUAAAUCCAUCCUUGUUC against GUCA1C,-0.429
18,UACCCAUCCGCAUCACUGC against CD320,0.0894
19,AAACUGCUCGCUGUCAUUC against NCDN,-2.2
20,UAACUUUGUCUUUGGAUUC against SETD9,1.15
21,UCUUACAUAGGUAAUUGCC against AGTR1,-0.402
22,AAUGGAUUCAGUUACUUGC against TACSTD2,-0.0397

row,Sequence,seed-corrected z-score
1,UCAGCAUCUUCCAUGAUAG against B3GNT4,-0.437
2,AAAGGAGCAUAAAUUUAGU against LOC400867,2.06
3,UUUCCUUUGGUUGUUAAUG against FDX1,-0.575
4,UUUCGCUAAGCUGCUCUUC against AQP9,-0.131
5,UUGGAAAGCAGUGUCUCUG against KRTAP8-1,-0.147
6,UUCCAGGAUACUUUAAUCC against PON1,-0.178
7,UCAGGUUCUUUGUCUGACC against IRS1,-1.53
8,UGAACUUCUGGAGUCCCUC against CCDC115,1.1
9,UAAGCAGUAGAGUUAGUUC against LINC01249,0.231
10,UAUCUUUCUCAGGAGUUUG against OR2T10,-0.23
11,AUAGGGAUCUGAAAGUCCG against SYT4,0.582
12,UAAGUGGAAAUCCUCGGGC against WBP2NL,1.46
13,AACUCUGCGAACACGGCCU against AQP5,-2.17
14,AUAGCAGUCAACAUCGUAG against TMED3,-2.8
15,AAAUGUACUCGAUCCCAUG against CPA5,-2.65
16,AAAGGUACUUUACCAGAUG against MTX2,0.416
17,UGUAGUAACAGAGCCACGC against PPY,0.227
18,UGUAUUGCAAGGUUAUAAC against ZNF836,0.433
19,UUUCGAUCUCUGUUAAGCC against C2orf40,0.448
20,UCAGUUGCUUAUGAUAGUC against CCDC73,-2.71
21,UGAGCAUCCAUGCUGGGUA against ZNF688,0.0175
22,ACUGCUUUGACAUCUGGGC against SNF8,-0.699

row,Sequence,seed-corrected z-score
1,AUAUCAAUGAUUGAGAGGU against OR4F15,0.359
2,UAGCCUAUGGUACAAGUUC against ERVFRD-1,0.353
3,UAUGUUAUCAGUCCAUCUG against MND1,0.573
4,UUAUCUAUAACAGAGUAUG against DCBLD2,0.479
5,UGACUUCACAUGGACUACG against IDH3B,-2.07
6,AGUGGAAACAGGAUGGAUG against GAL3ST4,-0.271
7,AGAUGAAAAAGUAAGGCCG against TRIM58,-0.628
8,UUUUGAUUGAGAGGAUCGU against MBD2,0.911
9,UCGAUAUCAACUUUUGCCG against CEP192,-0.779
10,AUGGAUCCAAUUUGAGUUU against NR2F2-AS1,1.74
11,AUAGUUGCAGGAAACUUCU against LOC441907,-2.67
12,UGAAAAUCACGAGAUUUCC against TEAD1,0.305
13,UGCAUCUUCUCUUAUGUGC against C16orf90,-1.02
14,UACGAGGAUGUUGUAUUCC against N4BP1,-0.092
15,UCAGGAUCAAAAUCCAGUC against LTV1,-2.94
16,AUUCGUAUGGUUCAUGUCC against PRPF8,-2.88
17,UCAAACACGAUGGAGGUCC against SLC29A4,-0.131
18,UUAAUGAUAGAGACUAGGA against LTC4S,-0.727
19,UCAUGAAUUGUGGCAGGCA against LINC00598,0.856
20,UAGCUAUUACCUUACAUUG against HRG,0.409
21,ACCUCUGCAUCUCUUGUUC against TCF23,-2.43
22,UUCAUGACAAAGCUUGACC against PFN1P3,-0.053

row,Sequence,seed-corrected z-score
1,UUCCAAGACAGAAAUGAGG against DNHD1,0.456
2,UAGUGGAUAUAUCUCGGCC against YLPM1,0.196
3,UGACGUACCUAUCCACUGC against MC5R,-0.731
4,UGUCUCUCAGGCAACAGGC against PROP1,-0.922
5,UAUGCGACAAAGAAUGACU against OR4N3P,0.242
6,UAAAGUAAAGAUGUCUUCC against NPIPA1,0.0914
7,UUGAUGGAUAGUCAUCACG against RBMX,-0.224
8,UGUGCCUUUCUGACGAUGG against SBK2,0.535
9,UAUGGAAUAAGUUGCUCGA against MED30,-0.0259
10,AUUGUAUCCUGCUGAGUCC against FOXJ2,-0.984
11,AUAGGAGUAAGAAUUUUUG against NUDT10,-0.635
12,UACGGGUGCAGUAGUGGUG against RGR,-0.158
13,ACCGUGCCCAGCAUACAUC against LOC541473,-4.77
14,UAUUAUUGUCUGGAACAUC against C12orf57,0.301
15,UCUUAUGUAAUUGUUCCUC against KANSL1,0.324
16,UGCAGGAUGACCAAAGUGC against LGALS14,0.705
17,AGUUCAUUAAAUAAGGUCC against TMEM33,0.17
18,UUCGUAUUCAACUGACUGC against TCP11L1,1.06
19,UUCAUAGCCUCUUCAAUGG against SPAG7,-1.44
20,UUAUCUGUGACAUAAGUUG against ALG13,-2.26
21,AAUCGGAUUUUGUUGAGUC against SOWAHC,-0.193
22,UUUAGGUACAGAAUCCCUG against HDHD3,0.511

row,Sequence,seed-corrected z-score
1,AUCUUGGUCACUGGAGGCG against SFRP5,-3.64
2,AAUGGAUGCAGUGUCAAGC against PAK1IP1,1.75
3,UGACAUUCCAAGGUUGUAG against TAS2R60,0.323
4,UGUGGUAUUUAGUUGUUCG against PRMT2,-0.735
5,UUGACGGUAAUAUCUGUCC against SMU1,-3.14
6,UACUGCUUCGUAUCUGUCC against PIH1D2,-2.13
7,UGAUGAAGUAGGUCACGGC against SLC29A4,0.41
8,UGUUGUCAAAGAGUGAUUC against SLC2A13,-2.46
9,UUUGCUAUAAUCCACCUCC against IK,-3.11
10,UUCCUUUCCACUGCCGUGU against CHRAC1,0.0577
11,UCUAGAGUUAGGGUAUCUG against ARMC5,0.117
12,AUUCUUCUAGGCAUUGCCC against PDE6D,0.469
13,AAACUAGUAACUCCUCGUC against PRDM8,-2.41
14,UUCUUACACCUGACGAAGC against WNT5B,0.217
15,AAACCUGCUAUAUCACUCC against ATAD1,0.174
16,UUAUUUAUGUAGUUCAGGA against IZUMO4,-1.87
17,UCUGAUGUAAUUUCCAGUU against AARD,0.424
18,UCCCAACCCAGUCAUAACC against BEST3,0.332
19,UAUGGUGUUGAGCUCAGCG against SLC12A3,0.228
20,AUCUGUAUAAUCGACAGGC against BARD1,-1.42
21,UUGGUGUUGGGCAACUUGU against HOXB4,0.286
22,UAAGGUUGGUGACUGGAGA against MUC6,-0.303
